# From PubChem BioAssay (NCI)
# Where “and” joins values, the source holds several entries; their conditions need not be identical. Identical values can stand only once. This is part of a sample that, as a whole, favours compounds with a hit. Of some 83,000 tested, about 20% had one in any assay.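 Step 1: grow cells in 96-well plates. Step 2: add test compound at a single concentration. Step 3: incubate 48 h. Step 4: record percent growth.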 A number with no mark means an inactive call. Calls of active or inactive are those of the source.
# Test system: RPMI-8226 leukemia
# Assay: NCI-60 one-dose screen, 48 h (100 = growth as untreated, 0 = no growth, -100 = all killed)
# Details: 1 µM
# Experimental: Growth inhibition of the RPMI-8226 human tumor cell line is measured as a screen for anti-cancer activity. Cells are grown in 96 well plates and exposed to the test compound for 48 hours. Compounds are tested at a single concentration, which is 10^-5 M for most compounds. The reported endpoint is percent growth (GI% or GIPRCNT), where numbers from 0 - 100% represent growth inhibition, and numbers from -100% - 0 represent cell death. For example, a value of 40 represents 60% growth inhibition. A value of 0 means no net growth occurred over the course of the experiment. A value of -40 indicates 40% of cells at the beginning of the experiment died by the end of the experiment. A value of -100 means all cells are dead at the end of the experiment.
# NCI-60 Human Tumor Cell Lines Screen was performed using the standard one-dose NCI protocol, which is described in more detail at https://dtp.cancer.gov/discovery_development/nci-60/default.htm.
# Compounds with GIPRCNT values below 10 were considered active. Activity score was based on GIPRCNT using the following formula: […]
# Score is 0 for GIPRCNT values of 100 or above, 50 for GIPRCNT values of 0, and 100 for GIPRCNT values of -100.
row,Compound,growth
1,CC/C(=C(/c1ccc(O)cc1)c1ccc(OCCN(C)C(=O)COCCOCCNC(=O)Cc2ccc3c(c2)CN([C@@H]2CCC(=O)NC2=O)C3=O)cc1)c1ccccc1,90.3%
2,CC/C(=C(\c1ccc(O)cc1)c1ccc(OCCNC)cc1)c1ccccc1,100%

# Same assay, conditions: 10 µM
row,Compound,growth
1,CC/C(=C(/c1ccc(O)cc1)c1ccc(OCCN(C)C(=O)COCCOCCNC(=O)Cc2ccc3c(c2)CN([C@@H]2CCC(=O)NC2=O)C3=O)cc1)c1ccccc1,72%
2,CC/C(=C(\c1ccc(O)cc1)c1ccc(OCCNC)cc1)c1ccccc1,86.1%

# Same assay, conditions: 10 µM unless noted
row,Compound,growth
1,Cc1ccc(C(C)C)cc1Oc1cccc(-c2c(-c3ccc(C(F)(F)F)cc3)ncn2C2CCNCC2)n1,-59% (active)
2,Cc1ccc(C(C(=O)NC2CCCCC2)N(Cc2ccccc2Cl)C(=O)c2ccc(CN3CCOCC3)o2)o1 (stereo not given),80.4%
3,Nc1nn2c(-c3cc4cc(Br)ccc4oc3=O)ccnc2c1N=Nc1ccc(Br)cc1,86.3%
4,COc1c2c(c(Br)c3c1C(CCc1ccccc1)N(C)CC3)OCO2 (stereo not given),16.7%
5,CCOc1ccc(-c2cc(-c3cc(C(C)C)c(O)cc3C)nn2-c2ccc(S(N)(=O)=O)cc2)cc1,13.8%
6,COc1ccc2[nH]c(O)c(N=Nc3nc(-c4ccc(Cl)cc4)cs3)c2c1,13.1%
7,Cc1nc(Nc2ccccn2)sc1C1=NNC(c2ccccc2F)C1 (stereo not given),30.4%
8,COc1ccc2c(c1)C(=O)N(C)C2C1c2c(cc3c(c2OC)OCO3)CCN1C (stereo not given),73.8%
9,O=C1/C(=C/c2cnc(-c3ccccc3)s2)SC(=S)N1Cc1ccc2c(c1)OCO2,110%
10,Oc1ccc(Cl)c(Nc2nc(SCCN3CCOCC3)nc3c2cnn3CC(Cl)c2ccc(Br)cc2)c1 (stereo not given),19.2%
11,COc1cc(CNC(=O)C[C@H](C)CCC=C(C)C)ccc1OCc1cn(-c2ccccc2F)nn1,81.8%
12,Cc1ccc(C(=O)Nc2cc(-n3ccnc3C)cc(C(F)(F)F)c2)cc1C#Cc1cnc2cccnn12,-14.8% (active)
13,Fc1ccccc1CNc1nc(SCCN2CCOCC2)nc2c1cnn2CC(Cl)c1ccc(Br)cc1 (stereo not given),-6.83% (active)
14,Cc1ccc(C(=O)Nc2cc(-n3ccnc3)cc(C(F)(F)F)c2)cc1-n1cc(-c2cnc3cccnn23)nn1,85.2%
15,CC(C)(C)c1ccc(OCc2nc3ccccc3n2-c2cccc(N)c2)cc1,48.3% and 110%
16,Cc1ccc(Nc2nnc(-c3c[nH]c4ccccc34)o2)c(C)c1,-7.61% (active)
17,O=C(CSc1nc2ccccc2c(=O)[nH]1)Nc1ccccc1C(=O)O,102%
18,CCCSc1nnc(-c2c(C)nc3sccn23)o1,70.3%

row,Compound,growth
1,Cc1cccc(NCC(=O)N2CCN(c3ncnc4c3cnn4-c3ccccc3)CC2)c1,75.7%
2,COC(=O)c1cc(C(=O)C(F)(F)F)n2c3ccccc3c3ccccc3c12,96%
3,O=C(N/N=C/c1c[nH]c2ccccc12)Nc1ccccc1Cl,7.68% (active)
4,Cc1oc(-c2ccccc2)nc1CN[C@@H]1C[C@@H]2C[C@H]([C@H]1C)C2(C)C,-3.45% (active)
5,COc1ccc(NC(=O)Cn2c(/C=C/c3cccc(OC)c3)nc3ccccc3c2=O)cc1,41.1%
6,CCC(=O)c1c2c(c3ccc4c5ccccc5ccc4n13)C(=O)c1ccccc1C2=O,95.8%
7,COc1ccc(-c2nc3ccccc3n2CC(=O)N=Nc2c(O)[nH]c3ccc(Br)cc23)cc1,79.1%
8,Cc1ccc(-c2cc(-c3ccccc3)[nH]c(=O)c2C#N)cc1,76.7%
9,COc1sc(/C=N/NC(=O)c2[nH]c3ccc(Br)cc3c2-c2ccccc2)cc1Cl,12.7%
10,Oc1ccc(Cl)c(Nc2ncnc3c2cnn3CC(Cl)c2ccc(Br)cc2)c1 (stereo not given),52.3%
11,Cc1ccc(C(=O)Nc2cc(-c3ccccc3)cc(C(F)(F)F)c2)cc1C#Cc1cnc2cccnn12,36.9%
12,Cc1ccc(C2CC(c3ccc(NC(=O)Nc4ccccc4)cc3)=NN2c2ccc(S(C)(=O)=O)cc2)cc1 (stereo not given),-0.47% (active)
13,Cn1ncc2c(N)nc(Oc3ccccc3-c3ccccc3)nc21,19.4%
14,O=C(CSc1nc2ccccc2c(=O)[nH]1)NNC(=O)c1ccccc1Cl,108%
15,N#Cc1ccc(C(=O)CSc2nc3c(c(Nc4ccc(S(N)(=O)=O)cc4)n2)CCC3)cc1,79.2%
16,Cc1ccc(NC(=O)N/N=C/c2c[nH]c3ccccc23)c(C)c1,9.67% (active)
17,CC1=NN(C2=NC(=O)C(CC(=O)Nc3ccccc3C(F)(F)F)S2)C(c2ccc(N(C)C)cc2)C1 (stereo not given),25.3%
18,CS(=O)(=O)Nc1cc(-c2ccc3ncnc(Nc4ccc(OCc5cccnc5)c(Cl)c4)c3c2)cnc1Cl,-2.42% (active)
